Bioassay records deposited in PubChem BioAssay by National Center for Advancing Translational Sciences (NCATS).
RE007 growth inh: less growth of the S. pombe RE007 Vpr strain. Potency, µM (highest dose often 92.2 µM), for inactives: at the highest dose activity change, negative = less growth, actives largely listed as inhibitors. AID 651644. S. pombe RE007 Vpr strain, BacTiter-Glo ATP luminescence, 24 h. hit rate 0.21% among 360,000; active means well fitted falling curve with a large enough effect; inconclusive means small, poorly fitted or top-dose-only effect; inactive means no such curve, though single readings can be large or run the other way; further: potency means the concentration at half of the fitted maximal effect; nearly all actives have a fitted effect of over 50% in size
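Fission yeast RE007 carrying one integrated HIV-1 vpr copy, seeded at OD 0.01 in PMG+AL medium with 23 nL pinned compound. Grown 24 h at 30 degrees; viability read by BacTiter-Glo luminescence after 5 min.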
FMDV antiviral: antivirals against foot and mouth disease virus. FMDV antiviral cell-based qHTS. Potency, µM (series often up to 57.9 µM), for inactives: top-dose activity change, negative = inhibition, hits mostly inhibitors. hit rate 1.2% among 410,000. AID 1159524; calls by dose curve; tested in HEK293T cells; further: read-out not given here; potency means the concentration at half of the fitted maximal effect; nearly all actives have a fitted effect of over 45% in size
Tb PYK inh: inhibitors of Trypanosoma brucei pyruvate kinase | Q57TT1 | TbPYK enzyme, Kinase-Glo Plus ATP luminescence, 45 min | Potency, µM (highest dose often 76.8 µM), for inactives: top-dose activity, negative = inhibition, hits mostly inhibitors | hit rate 0.12% among 410,000 | AID 624173; further: potency means the concentration at half of the fitted maximal effect; nearly all actives have a fitted effect of over 50% in size
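Assay buffer: 50 mM TEA pH 7.2, 100 mM KCl, 10 mM MgCl2, 0.05% BSA, 0.01% Tween-20. Pyruvate kinase from T. brucei plus substrate met compound, then ADP (130 uM final). Luminescence was read post 45 min RT.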
Giardia FBPA inh: blocks Giardia fructose-bisphosphate aldolase activity. Potency, µM (titrated, usually from 59.6 µM), without a hit: at the highest dose activity, negative = inhibition, usual class: inhibitors. AID 2451. hit rate 0.71% among 290,000. purified Giardia FBPA; further: potency means the concentration at half of the fitted maximal effect; nearly all actives have a fitted effect of over 55% in size
Target sequence (A8B2U2 whole entry, looked up): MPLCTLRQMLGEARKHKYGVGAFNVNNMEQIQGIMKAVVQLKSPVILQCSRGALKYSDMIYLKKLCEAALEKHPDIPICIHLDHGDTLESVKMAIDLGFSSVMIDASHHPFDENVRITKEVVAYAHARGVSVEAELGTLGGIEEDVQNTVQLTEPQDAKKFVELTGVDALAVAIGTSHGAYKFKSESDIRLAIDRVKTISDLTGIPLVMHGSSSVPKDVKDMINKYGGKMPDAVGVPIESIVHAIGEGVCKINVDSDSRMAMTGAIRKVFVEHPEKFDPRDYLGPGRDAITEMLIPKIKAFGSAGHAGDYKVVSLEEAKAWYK
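40 nM FBPA preincubated 10 min at RT with compound (up to 57.5 uM final), then substrate plus GAPDH/TPI/NAD/arsenate coupling and diaphorase/resazurin added. Fluorescence read after 20 min at RT, 525/598 nm.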
HCMV antiviral: inhibitors of human cytomegalovirus | activity change, negative = inhibition, % at 57.5 µM | HFF cells, HCMV-luciferase reporter, 72 h; hits give low values | hit rate 4.5% among 410,000 | AID 1259415; in the data active means activity change below about -60%; inconclusive means no clear call, values can overlap the other calls; inactive means above about -39%
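Inhibition of viral replication was scored as loss of reporter luminescence in HFFs infected with HCMV-luciferase (MOI 1 PFU/cell) for 72 h; compounds tested at 2 doses, normalized to buffer and Salinomycin controls.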
Sm TGR block: inhibitors of Schistosoma mansoni thioredoxin glutathione reductase; Q962Y6; purified TGR, DTNB reduction, TNB absorbance 405 nm; Potency, µM (titrated, usually from 114 µM), without a hit: top-dose activity change, negative = inhibition, hits mostly inhibitors; hit rate 3% among 360,000; AID 485364; further: potency means the concentration at half of the fitted maximal effect; nearly all actives have a fitted effect of over 60% in size
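First, TGR (20 nM dispensed) and NADPH were mixed with compound. Second, a 15 min room-temperature incubation followed. Third, further NADPH and then DTNB were added to start the reaction. Finally, TNB absorbance was monitored kinetically.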
Active calls of the source: *; ? = inconclusive; . = no result given; ! = not confirmed by another sample; [ ] = another dose, or the depositor's remark. Only some compounds are listed: those with a hit (about 7.7% of all), similar ones and a draw of the others. Unless noted, the call rests on the fitted dose curve; in most records, active means well fitted curve in the direction sought with a large enough effect; inconclusive means small, poorly fitted or top-dose-only effect, or another doubt; inactive means no such curve, though single readings can be large; an effect the other way counts as inactive or inconclusive. On the % scale 0 is the no-effect control and ±100 the full control effect.

SMILES	RE007 growth inh	FMDV antiviral	Tb PYK inh	Giardia FBPA inh	HCMV antiviral	Sm TGR block
O=C1CC(c2ccc(Cl)cc2)N=C(NC(=O)c2ccccc2)N1 (stereo not given)	.	-21.7%	0.2%	.	-3.5	2.7%
CN(C)c1ccc(C(=O)N2CCCC(Cn3cc(C(=O)N4CCCC4)nn3)C2)cc1 (stereo not given)	.	-2.8%	.	.	.	.
COc1cccc(CNC(=O)c2oc3c(c2C)-c2nn(Cc4cccc(Cl)c4)cc2CC3)c1	.	-22.8%	0.6%	.	-92.0*	-0.6%
Cc1ccc(C(=O)NCc2ccc3c(c2)OCO3)o1	6.9%	19.9%	-2.2%	-4.0%	20.3	8.2%
C/C(=N\NC(=O)COc1cccc(C)c1)c1ccc2ccccc2c1O	-4.2%	35.2%	7.8%	.	-77.2*	-2.1%
O=C1N=C(N2CCN(c3ccccc3)CC2)S/C1=C/c1cccs1	5.2%	14.2%	0.5%	-5.4%	1.7	-0.5%
COC(=O)c1c(NC(=O)c2nc(SCc3ccc(C)cc3)ncc2Cl)sc2c1CCCC2	.	65.1%	-7.3%	.	7.7	0.5%
O=c1c(-c2ccco2)[n+]([O-])c2ccccc2n1OCc1ccccc1	.	-14.7%	-1.3%	?	-16.6	10µM*
COc1cccc(-c2nnc(SCC(=O)NCc3ccc4c(c3)OCO4)n2Cc2ccco2)c1	-1.7%	-13.1%	?	-3.1%	-3.1	44.7µM*
O=c1c(S(=O)(=O)c2ccc(Cl)cc2)cn(Cc2ccc(F)cc2)c2ccc(F)cc12	.	-10.6%	-3.7%	.	-5.7	-11.6%
c1ccc(-c2nc3ccccn3c2NCc2ccc3c(c2)OCO3)cc1	-28.4%	-17.4%	-8.7%	-0.4%	25.6	2.1%
CN1CCN(CC2(O)CCN(S(=O)(=O)c3ccc(Cl)cc3)CC2)CC1	-8.6%	-24.0%	-0.7%	4.5%	-68.7*	-12.6%
Cc1nn(Cc2ccc(Cl)c(Cl)c2)c(C)c1NC(=O)c1sc2ccccc2c1Cl	36.0%	31.6µM*	4.0%	-8.8%	-18.3	4.0%
CC(=O)Nc1ccc(S(=O)(=O)Nc2nccc(C)n2)cc1	-10.1%	0.0%	-14.5%	?	21.4	-1.3%
CCc1nn(CC(=O)N2CCN(c3cccc(C)c3C)CC2)c(=O)c2cc3occc3n12	.	-18.1%	2.4%	.	-16.5	-5.4%
Cc1nn(C)cc1CN1CCOc2ccc(C(C)(O)COc3ccccc3)cc2C1 (stereo not given)	.	-9.8%	.	.	.	.
COc1ccc(-c2n[nH]c(C)c2-c2ccc(Cl)cc2)c(O)c1OC	7.9%	31.6µM*	-0.1%	-1.4%	?	-8.8%
Cc1ccc(-c2cc(C(=O)Nc3ccccc3C)c3ccccc3n2)o1	-16.6%	-10.3%	-18.6%	-25.4%	-17.5	10µM*
Cc1ccccc1C(=O)Nc1ccc2c(C#N)c3nc4ccccc4nc3n2c1	-1.7%	?	-16.8%	?	-65.0*	-25.1%
COc1ccc(-c2nn(-c3ccccc3)cc2/C=N/NC(=O)c2cccc(S(=O)(=O)Nc3ccccc3Cl)c2)cc1	2.2%	14.7%	-1.9%	3.3%	-101.4*	1.0%
COc1ccccc1NC(=O)c1ccc(NC(=O)COC(=O)c2ccc(O)cc2)cc1	11.9%	-13.0%	0.9%	.	-3.0	-3.2%
CCN(CC)C(=O)Cn1c(SCC(=O)Nc2ccc(C)c(C)c2)nc2ccccc21	.	6.7%	0.8%	.	-7.4	4.8%
Cc1oc(C)c2c(=O)cc(-c3ccc4c(c3)OCO4)cc(OC(=O)c3ccccc3Cl)c12	.	-21.9%	-4.7%	.	3.2	39.8µM*
Cc1ccc(N2CCN(S(=O)(=O)N3CCCCCC3)CC2)cc1Cl	-12.7%	4.3%	-4.7%	5.6%	-7.7	-16.9%
CC(=O)Oc1ccccc1N(C(C)=O)S(=O)(=O)c1ccc2ccccc2c1	1.8%	12.9%	-5.7%	-1.0%	-35.2	-3.3%[57.1 µM]
SMILES	RE007 growth inh	FMDV antiviral	Tb PYK inh	Giardia FBPA inh	HCMV antiviral	Sm TGR block
COc1ccccc1CCNC(=O)CSc1ccc(-c2ccco2)nn1	1.7%	-12.9%	-19.0%	?	21.3	3.55µM*
COc1ccccc1C1=NOC(COc2ccc3c(C)cc(=O)oc3c2)C1 (stereo not given)	10.9%	-9.7%	-0.7%	-0.2%	-94.6*	19.7%
CCOc1ccc2nc(NC(=O)c3ccoc3C)sc2c1	10µM*	-62.9%	?	-17.1%	105.9	-32.8%
Cc1ccccc1Cn1nc(C)c(NC(=O)c2sc3ccccc3c2Cl)c1C	-2.9%	31.6µM*	1.4%	-7.0%	-30.3	-20.9%
CC(=O)c1c(C)oc2ccc(N(C(=O)Oc3ccccc3)S(=O)(=O)c3ccc(C(C)(C)C)cc3)cc12	.	?	0.8%	.	-10.2	-5.4%
CC(C)OC(=O)Cn1c(-c2ccccc2)c(-c2ccccc2)nnc1=O	0.4%	-13.5%	-2.5%	-2.8%	-23.5	0.4%
O=C(CCSCc1ccccc1F)N1CCN(c2ccc(F)cc2)CC1	.	-10.9%	-4.6%	.	15.5	13.1%
CCN(CC)C(=O)C1=C(C)Nc2nc3ccccc3n2C1c1cccc(Cl)c1 (stereo not given)	.	-27.9%	0.0%	.	-20.0	4.0%
O=C(CN1C(=O)CCS(=O)(=O)c2ccccc21)Nc1ccc(Cl)cc1	2.7%	21.4%	2.0%	-6.6%	-15.6	50.1µM*
N#Cc1nc(NCC(F)F)nc(Nc2cc(F)cc(F)c2)n1	.	11.2µM*	-2.8%	.	-37.8	-27.7%
C[n+]1ccccc1/C=C/c1ccc([N+](=O)[O-])cc1	-5.6%	-2.5%	-10.2%	-3.9%	-34.7	-27.3%
COc1ccc(-c2nn(-c3ccccc3)cc2/C=N/N2C(=O)CSC2=S)cc1	-2.5%	34.9%	2.1%	-4.9%	-96.2*	-4.7%
CC(=O)Nc1nc2n(n1)C(c1ccc(Cl)cc1)C=C(C)N2 (stereo not given)	-4.1%	2.3%	-10.7%	-11.6%	-19.7	14.1µM*
Cc1cccc(C)c1NC(=O)c1oc2c(c1C)-c1nn(Cc3ccccc3)cc1CC2	.	?	-0.5%	.	-81.5*	5.9%
COc1ccc(NC(=O)CN2CCN(Cc3ccccc3)S2(=O)=O)c(OC)c1	.	0.2%	3.5%	.	19.6	2.8%
Cc1cc(NC(=O)CSc2nnc(-c3ccccc3)n2C)no1	6.0%	5.4%	5.7%	0.5%	-27.9	35.4%
COc1ccc(CNC2C[C@H]3CCCC(=O)N4CC[C@@H](C2)[C@@H]34)cc1 (stereo not given in full)	-3.9%	-2.7%	-4.9%	0.0%[89.2 µM]	5.9	.
CC(C)[C@H](NC(=O)OC(C)(C)C)[C@@H](O)CC(=O)C(C)(C)C	.	.	.	0.0%[12.9 µM]	.	.
CN(Cc1ccc(Cl)c(Cl)c1)C(=O)C1CSC2(C)CCC(=O)N12 (stereo not given)	1.8%	-17.5%	-7.4%	.	-82.2*	-1.7%
CC(C)C[C@H]1COc2cccc(F)c2S(=O)(=O)N1	.	.	.	.	7.3	.
